Among the test systems are MOLT-4 leukemia; SR leukemia; RPMI-8226 leukemia; OVCAR-8 ovarian; OVCAR-5 ovarian; OVCAR-4 ovarian; SK-OV-3 ovarian; IGROV1 ovarian; OVCAR-3 ovarian; HS 578T breast; NCI/ADR-RES ovarian; T-47D breast; BT-549 breast; MDA-MB-435 melanoma; SW-620 colon; MCF7 breast; HCT-116 colon; HCC-2998 colon; KM12 colon.
Common to all, as to test: NCI-60 one-dose screen, 48 h (100 = growth as untreated, 0 = no growth, -100 = all killed)
Common to all, as to conditions: 10 µM unless noted

Structures are written as SMILES. About 83,000 compounds went through this panel and 20% of them were active in at least one assay; those are over-represented in the sample as a whole.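 In brief: 96-well plates, 48 h treatment, single concentration, percent growth endpoint.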 Values without a mark were called inactive. Active and inactive are the calls of the source. How the source made its calls: active means growth percent below 10; inactive means the rest.

Take `O=P(Oc1ccc(Cl)cc1)(N1CC1)N1CC1`: the growth with MOLT-4 leukemia was 84.8%; in the assay with SR leukemia it was 77.8%; with RPMI-8226 leukemia it was 88.6%; with OVCAR-8 ovarian, 89.3%; with OVCAR-5 ovarian, 117%; in the assay with OVCAR-4 ovarian it was 97.3%. The growth with SK-OV-3 ovarian is 104%; in the assay with IGROV1 ovarian, 89.1%; in the assay with OVCAR-3 ovarian it was 109%; in the assay on HS 578T breast, 103%; in the assay with NCI/ADR-RES ovarian, 101%; in the assay on T-47D breast, 106%. Further, the growth was 92.8% in the assay with BT-549 breast; 109% in the assay with MDA-MB-435 melanoma; 89.3% with SW-620 colon; 67.4% in the assay with MCF7 breast; 84% in the assay with HCT-116 colon; 88.5% in the assay with HCC-2998 colon. Also, the growth in the assay on KM12 colon was 110%.

As for `COc1ccc2c(c1)c(-c1nc(-c3cn(C)c4ncccc34)cs1)cn2CCN1CCOCC1`, the growth was 33.5% in the assay with MOLT-4 leukemia; 39.1% in the assay with SR leukemia; 13.3% with RPMI-8226 leukemia; 29.2% in the assay on OVCAR-8 ovarian; 78.2% in the assay on OVCAR-5 ovarian; 42% with OVCAR-4 ovarian. Besides, the growth was 85.1% in the assay on SK-OV-3 ovarian; 28.7% in the assay with IGROV1 ovarian; 47.9% with OVCAR-3 ovarian; 31.4% in the assay on HS 578T breast; 30.6% with NCI/ADR-RES ovarian; 20% with T-47D breast. The growth in the assay with BT-549 breast is 54.7%; in the assay with MDA-MB-435 melanoma, 72.9%; with SW-620 colon, 55.8%; in the assay with MCF7 breast it was 13.5%; in the assay with HCT-116 colon, 34.4%; in the assay with HCC-2998 colon, 95.6%. The growth in the assay on KM12 colon was 22.7%.

Regarding `CC(=O)O[C@H](C[C@H](C(C)C)N(C)C(=O)[C@@H](NC(=O)[C@H]1CCCCN1C)C(C)C)c1nc(C(=O)N[C@@H](Cc2ccccc2)C[C@H](C)C(=O)O)c(CCOCc2ccccc2)s1`, the growth with MOLT-4 leukemia is 11%; with SR leukemia, 9.77% (active); in the assay on RPMI-8226 leukemia, -3.42% (active); in the assay with OVCAR-8 ovarian, 10.8%; with OVCAR-5 ovarian it was 35.7%; with OVCAR-4 ovarian, 37%. For the same compound, the growth in the assay with SK-OV-3 ovarian was 44.6%; in the assay with IGROV1 ovarian, 10.7%; in the assay with OVCAR-3 ovarian, -6.07% (active); with HS 578T breast it was 11.4%; with NCI/ADR-RES ovarian, 9.71% (active); in the assay with T-47D breast it was 62.4%. Also, the growth in the assay on BT-549 breast is -36.6% (active); in the assay with MDA-MB-435 melanoma, -49.7% (active); with SW-620 colon it was 28.3%; with MCF7 breast it was 25.9%; in the assay with HCT-116 colon, -22.2% (active); in the assay with HCC-2998 colon it was 16.3%. Besides, in the assay on KM12 colon, the growth was 5.5% (active).

Consider `COc1cccc(/C=C/[N+](=O)[O-])c1`, for which the growth was 50.4% with MOLT-4 leukemia; -21.6% (active) in the assay on SR leukemia; -21.2% (active) in the assay with RPMI-8226 leukemia; 79.6% with OVCAR-8 ovarian; 92.8% in the assay on OVCAR-5 ovarian; 104% with OVCAR-4 ovarian. Further, the growth is 94.4% with SK-OV-3 ovarian; 55.8% in the assay on IGROV1 ovarian; 75.2% in the assay with OVCAR-3 ovarian; 95% with HS 578T breast; 92.6% in the assay with NCI/ADR-RES ovarian; 41.7% with T-47D breast. For the same compound, the growth in the assay on BT-549 breast is 29.5%; in the assay with MDA-MB-435 melanoma it was -25.3% (active); with SW-620 colon it was 77.5%; in the assay with MCF7 breast it was -11.2% (active); with HCT-116 colon it was -60.9% (active); in the assay on HCC-2998 colon it was -87.9% (active). For the same compound, in the assay with KM12 colon, the growth was 15.6%.

Regarding `CNC(=O)Oc1ccc2c(c1)OCO2`, the growth in the assay on MOLT-4 leukemia is 94.3%; with SR leukemia, 91.4%; with RPMI-8226 leukemia, 115%; with OVCAR-8 ovarian it was 101%; in the assay on OVCAR-5 ovarian, 106%; in the assay on OVCAR-4 ovarian, 116%. Also, the growth in the assay with SK-OV-3 ovarian was 116%; with IGROV1 ovarian it was 104%; in the assay with OVCAR-3 ovarian, 119%; in the assay with HS 578T breast, 109%; with NCI/ADR-RES ovarian it was 109%; with T-47D breast, 99.9%. Further, the growth with BT-549 breast is 97.1%; in the assay with MDA-MB-435 melanoma it was 103%; in the assay on SW-620 colon it was 107%; with MCF7 breast, 95.7%; in the assay with HCT-116 colon, 111%; in the assay with HCC-2998 colon, 106%. In addition, the growth in the assay on KM12 colon is 101%.

`CCC[CH2][Sn]([CH2]CCC)([CH2]CCC)[O]c1ccc(Cl)cc1Cl`: the growth in the assay with MOLT-4 leukemia was -6.07% (active); with SR leukemia it was -30.4% (active); with RPMI-8226 leukemia it was -9.16% (active); in the assay on OVCAR-8 ovarian, -48.1% (active); in the assay with OVCAR-5 ovarian, -66.3% (active); in the assay on OVCAR-4 ovarian, -100% (active). Moreover, the growth in the assay with SK-OV-3 ovarian was -97.5% (active); in the assay on IGROV1 ovarian it was -66.9% (active); in the assay on OVCAR-3 ovarian it was -100% (active); in the assay with HS 578T breast it was -10.3% (active); in the assay with NCI/ADR-RES ovarian, -84.6% (active); with T-47D breast, -84% (active). For the same compound, the growth was -81.7% (active) in the assay with BT-549 breast; -60.7% (active) in the assay with MDA-MB-435 melanoma; -92.9% (active) in the assay on SW-620 colon; -93% (active) in the assay with MCF7 breast; -79.9% (active) with HCT-116 colon; -95.4% (active) in the assay with HCC-2998 colon. The growth in the assay with KM12 colon is -94.2% (active).

For the compound `O=C1N[C@@H]2[C@@H](O)[C@@H](O)[C@H](O)C[C@H]2c2cc3c(c(O)c21)OCO3`, the growth in the assay with MOLT-4 leukemia was -6.14% (active); with SR leukemia, 6.14% (active); in the assay with RPMI-8226 leukemia, -24.2% (active); in the assay on OVCAR-8 ovarian, -7.71% (active); with OVCAR-5 ovarian it was -13.4% (active); in the assay on OVCAR-4 ovarian, -23.7% (active). Besides, the growth with SK-OV-3 ovarian is -11.2% (active); in the assay on IGROV1 ovarian, -7.85% (active); with OVCAR-3 ovarian it was -10.8% (active); with HS 578T breast, -14.2% (active); in the assay on NCI/ADR-RES ovarian, 1.95% (active); in the assay with T-47D breast, -8.46% (active). The growth in the assay on BT-549 breast was -12.5% (active); with MDA-MB-435 melanoma, -42.2% (active); in the assay with SW-620 colon, -0.0451% (active); in the assay with MCF7 breast, 1.73% (active); in the assay with HCT-116 colon it was -1.49% (active); with HCC-2998 colon, -22.8% (active). In addition, the growth with KM12 colon was -11.5% (active).

The record behind these values is PubChem BioAssay (NCI).
